Rows were chosen to be rich in hits. Some 5.2% of all compounds tested hit in one or more screens of this group.
Sfp PPTase inh: blocks B. subtilis Sfp PPTase activity; Q9F4F7; Biochemical Sfp PPTase activity, qHTS; Potency, µM, without a hit: largest response in the series, negative = inhibition, actives largely listed as inhibitors; 3.5% of 310,000 active; AID 1490;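 note: the enzyme is Sfp with the accession as filed and its product quenches rhodamine fluorescence; potency is the fitted concentration of half-maximal effect; 0% = enzyme reaction without inhibitor and -100% = no enzyme wells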
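Reaction rates are the 30-min fluorescence difference (ex 525, em 598 nm) in wells containing 15 nM Sfp, 5 uM rhodamine-CoA and 12.5 uM BHQ-2-YbbR at pH 7.6 with 10 mM MgCl2.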
Tau ThT inhib: tau fibrillization inhibition (ThT binding) | recombinant tau K18 P301L, heparin-induced fibrillization, ThT fluorescence | P10636 | Potency, µM (doses to about 57.4 µM), for the others: at the highest dose activity, negative = inhibition, hits mostly inhibitors | 2.1% of 270,000 active; note: potency is the fitted concentration of half-maximal effect; nearly all actives have a fitted effect of over 55% in size
Target sequence (P10636 561-689 P618L limits assumed): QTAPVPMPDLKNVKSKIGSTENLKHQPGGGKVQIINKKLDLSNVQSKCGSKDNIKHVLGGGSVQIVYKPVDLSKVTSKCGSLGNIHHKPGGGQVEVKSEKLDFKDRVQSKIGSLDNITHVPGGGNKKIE
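Aggregation was driven by heparin (20 uM final) acting on recombinant tau […] bearing P301L in 100 mM sodium acetate pH 7; fibrils were detected with Thioflavin T.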
Tau FP inhib: inhibitors of human tau fibril formation. AID 1468. Potency, µM (titrated, usually from 57.7 µM), for inactives: at the highest dose activity, negative = inhibition, actives largely listed as inhibitors. 0.39% of 280,000 active. P10636. K18 P301L tau heparin fibrillization, Alexa594 FP, 6 h; note: potency is the fitted concentration of half-maximal effect; nearly all actives have a fitted effect of over 55% in size
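Compound effects on tau fibrillization are measured by Alexa 594 fluorescence polarization (ex 555, em 632 nm). K18 P301L tau is used at 15 uM with 0.24 uM labeled tracer, and 20 uM heparin induces aggregation over 6 hr at 37 C.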
Coupling enz: coupling enzyme interference in Giardia aldolase counter-screen; 0.67% of 290,000 active; AID 2472; coupling enzyme system counterscreen, AmpLite Red fluorescence; activity change, negative = inhibition, % at 58.2 µM, hits read low; in the data active = activity change below about -30%
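First, compound is pin-transferred into glyceraldehyde-3-phosphate coupling-enzyme reagent at 57.5 uM final and held 10 min at RT. Next, substrate, coupling system and AmpLite Red are added. After 20 min RT, fluorescence (525/598 nm) is read.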
Tau fluor cs: counter-screen for tau fibril formation inhibitors | 0.93% of 280,000 active | Potency, µM (top dose mostly 57.7 µM), for inactives: at the top dose activity change, negative = decrease | tau K18 P301L Alexa594 fluorescence, heparin fibrillization | AID 1463; note: potency is the fitted concentration of half-maximal effect; nearly all actives have a fitted effect of over 55% in size
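Human tau K18 P301L (15 uM unlabeled, 0.24 uM Alexa 594-labeled) in 100 mM sodium acetate pH 7 with 20 uM heparin, 6 hr at 37 C. ThT 30 uM added, 1 hr ambient; Alexa 594 FP and total fluorescence read at 555/632 nm.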
* hit, by the source's call; ? = inconclusive; nt = no result given; [ ] = dose if it differs, or a comment. Unless noted, calls come from the whole dose curve; as a rule, active = well fitted curve in the direction sought with a large enough effect; inconclusive = small, poorly fitted or top-dose-only effect, or another doubt; inactive = no such curve, though single readings can be large; an effect the other way counts as inactive or inconclusive. Unless noted, % is set by controls: 0 for no effect and ±100 for the full control effect.

SMILES | Sfp PPTase inh | Tau ThT inhib | Tau FP inhib | Coupling enz | Tau fluor cs
Nc1nc(O)c2ncn([C@H]3CC[C@@H](CO)O3)c2n1 | 23% | -7% | -6% | 4 | -5%
O=C(NCc1ccco1)c1cccc(Br)c1 | 71µM* | nt | nt | 2 | nt
CN(c1ccccc1)c1ccc(/C=C(\CCC(=O)O)c2nc3ccccc3s2)cc1[N+](=O)[O-] | 7% | 14µM* | -21% | 1 | ?
CCSc1nc(=S)cc(C)[nH]1 | 22µM* | ? | ? | -4 | -18%
O=C(O)c1ccccc1Nc1ccc(CCc2ccc(Cl)c(Cl)c2)cc1 | 4% | nt | nt | 11 | nt
CCn1c(SCC(=O)N/N=C/c2c[nH]c3ccccc23)nnc1-c1ccc(C(C)(C)C)cc1 | -1% | ? | -4% | 4 | 18µM*[quencher]
CCOC(=O)c1c(NC(=S)N2CCCCC2)sc2c1CCN(C(=O)OCC)C2 | ? | ? | 1% | 1 | -11%
Cc1ccc2nc(SCc3nc(-c4ccc(Cl)cc4)no3)[nH]c2c1 | nt | ? | 18µM* | nt | 10µM*[quencher]
CCN(CC)c1ccc2nc3c(=O)n(C)c(=O)n(C)c3nc2c1 | nt | 16µM* | ? | nt | ?
CN(C)CCCNc1ncnc2sc(-c3ccccc3)cc12 | 56µM* | 8% | -4% | -2 | -11%
Cn1cccc1/C=C1/SC(=S)N(CC(=O)O)C1=O | -8% | 16µM* | -3% | 6 | -12%
c1csc(-c2nc3ccccc3[nH]2)c1 | -4% | -12% | -6% | -4 | -11%
O=C(CSc1nnc(-c2ccco2)o1)c1ccccc1 | 56µM* | 6% | -8% | 1 | -1%
CCN(CC)c1ccc(C(=O)N/N=C(\C)c2ccc(O)cc2)cc1 | -6% | ? | 1% | 2 | -15%
COc1ccccc1NC(=S)N(Cc1ccc(C)cc1)Cc1ccccn1 | 45µM* | -4% | 6% | -8 | -13%
Cc1ccccc1N=C1NN=C(c2ccccc2F)CS1 | 16% | 28µM* | ? | -3 | -30%
O=C1/C(=C\c2cccc(O)c2O)SC(=S)N1Cc1ccccc1 | 40µM* | nt | nt | 1 | nt
Cc1ccc(-n2c(=O)c3c4c(sc3n(CC(=O)c3ccc(Cl)cc3)c2=O)CCC4)cc1C | nt | 1% | -7% | nt | 0%
CCN(CC)CCn1c(=S)[nH]c2cc3c(cc2c1=O)OCO3 | 79µM* | -6% | 0% | nt | -3%
CCN1/C(=C/C=C/C=C/c2sc3ccccc3[n+]2CC)Sc2ccccc21 | 45µM* | 4µM* | 18µM* | -8 | 16µM*[quencher]
CN1\C(=C/C=C/C=C/C=[N+](C)C)C(C)(C)c2ccccc21 | 56µM* | 3.5µM* | ? | -6 | 1.6µM*[fluorescent]
Cc1ccc(CNC(=O)C2CC(c3cccc([N+](=O)[O-])c3)=NO2)o1 (stereo not drawn) | 45µM* | ? | 11% | -2 | -15%
COc1ccc(OCC(O)CNc2ccc(Br)cc2)cc1 (stereo not drawn) | ? | ? | 14% | -13 | 18µM*[quencher]
O=C(NCC1CCCO1)c1c[nH]c2ccc(S(=O)(=O)Nc3ccc(F)cc3F)cc2c1=O (stereo not drawn) | nt | 3% | -7% | nt | -12%
CCCCc1cc(=O)oc2cc(C)c3c(C(C)(C)C)coc3c12 | nt | ? | -6% | nt | ?
SMILES | Sfp PPTase inh | Tau ThT inhib | Tau FP inhib | Coupling enz | Tau fluor cs
COC(=O)c1[nH]c2cc(OC)c(OC)cc2c1NC(=O)Oc1ccccc1 | 45µM* | ? | -11% | -1 | -18%
Cc1ccc(CO/N=C/c2c(O)cc(C)oc2=O)cc1 | -8% | 13% | 9% | 3 | 15%
O=C(Cn1c(CSc2ccccc2)nc2ccccc21)Nc1ccccc1 | -21% | -8% | -1% | 0 | -14%
CSc1ccc(C(=S)N2CCN(Cc3ccccc3)CC2)cc1 | 14µM* | -18% | 7% | 0 | -25%
Cc1c(/C=N/Nc2ccc(F)cc2)c(O)n(C)c(=O)c1C#N | -15% | 14µM* | ? | -23 | -27%
CS(=O)(=O)c1ccc(Sc2nc3ccccc3s2)c([N+](=O)[O-])c1 | -5% | ? | 10% | 1 | ?
CNCCCOc1ccc(C)cc1OC | 45µM* | -6% | -10% | -3 | -10%
Cn1c(=O)c2sccc2n2c(CCC(=O)Nc3ccc(F)cc3)nnc12 | nt | -1% | 10% | nt | -4%
CCOc1ccc(-c2cc(NC(=O)Nc3ccccc3Cl)c(C(=O)OC)s2)cc1 | nt | ? | 3% | nt | ?
Cc1c(CCO)c(=O)n(-c2ccccc2)n1S(=O)(=O)c1c(Cl)cc(Cl)cc1Cl | 71µM* | ? | 0% | -39* | -13%
COc1ccccc1N1C(=O)CC(N(O)c2ccccc2)C1=O (stereo not drawn) | 9% | ? | 6% | 1 | -11%
CN(/N=C/c1ccc(O)cc1O)c1nc(-c2ccccc2)cc(-c2ccccc2)n1 | 32% | ? | ? | -3 | 14µM*[quencher]
N#Cc1c(N)c(C#N)c(-c2ccc(O)cc2)c2c1CCCC2 | -5% | -8% | -7% | 12 | -27%
O=C(Nc1ccon1)c1ccc(N2CCCCC2)c([N+](=O)[O-])c1 | 12% | ? | -2% | 0 | -16%
COC(=O)C1=C(C)Nc2[nH]c(=S)[nH]c(=O)c2C1c1ccc(O)cc1 (stereo not drawn) | 6.3µM* | -7% | -5% | 8 | -1%
CC(=O)C1=C(C)NC(SCC(=O)c2ccccc2)=C(C#N)C1c1ccco1 (stereo not drawn) | 56µM* | 22µM* | -2% | -7 | ?
CCOC(=O)c1c(Nc2cc(C)cc(C)c2)nnc(-c2ccccc2)c1-c1ccccc1 | nt | ? | -3% | nt | -12%
CC(=O)c1cccc(-n2c(CCC(=O)O)ccc2-c2ccccc2)c1 | 71µM* | -17% | 2% | 10 | -2%
O=c1c(-c2cccc(F)c2)nc2cncnc2n1Cc1ccccc1Cl | -5% | nt | nt | 0 | nt
CNc1ccccc(C(=O)/C=C/c2ccccc2OC)c1=O | 32µM* | 16µM* | ? | -30* | ?
CC(NC(=O)C(=O)Nc1c2c(nn1-c1ccccc1)CSC2)c1ccccc1 (stereo not drawn) | nt | -12% | -13% | nt | -13%
CC(C)(C)c1ccc(C(=O)Nn2c(CCC(=O)O)ccc2-c2cccs2)cc1 | 56µM* | 2% | 3% | 5 | -3%
Cc1ccc(NC(=O)c2ccc(NCCN)c([N+](=O)[O-])c2)cc1 | ? | 14µM* | 8% | 8 | -28%
CC(=O)Nc1ccc(-c2cc(-c3ccc(NC(C)=O)cc3)nc(-c3ccc(NC(C)=O)cc3)n2)cc1 | 7% | 4% | ? | -3 | 1%
CC(=O)N1CCN(c2ccc(NCc3ccc(C)s3)cc2)CC1 | 50µM* | ? | ? | -23 | ?

Bioassay records deposited in PubChem by National Center for Advancing Translational Sciences (NCATS).
